Screens: PubChem, several laboratories
This is one part of a sample in which hits are shown more often than they occur.
GIRK2 act – Activates human GIRK2-containing potassium channels. HEK293 GIRK2/NPY4 cells, thallium flux fluorescence. activation (% efficacy), % for hits at 75 µM. AID 1259324. 34,000 tested, under 10 active;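 active = primary screen hit, no activity in plain HEK293 cells, and in GIRK2-only cells above 5% efficacy rising with concentration; inactive = the rest, including fluorescent compounds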;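 also: efficacy is normalized control-subtracted fluorescence 15 s after thallium addition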
Target sequence (P48051 whole entry, looked up): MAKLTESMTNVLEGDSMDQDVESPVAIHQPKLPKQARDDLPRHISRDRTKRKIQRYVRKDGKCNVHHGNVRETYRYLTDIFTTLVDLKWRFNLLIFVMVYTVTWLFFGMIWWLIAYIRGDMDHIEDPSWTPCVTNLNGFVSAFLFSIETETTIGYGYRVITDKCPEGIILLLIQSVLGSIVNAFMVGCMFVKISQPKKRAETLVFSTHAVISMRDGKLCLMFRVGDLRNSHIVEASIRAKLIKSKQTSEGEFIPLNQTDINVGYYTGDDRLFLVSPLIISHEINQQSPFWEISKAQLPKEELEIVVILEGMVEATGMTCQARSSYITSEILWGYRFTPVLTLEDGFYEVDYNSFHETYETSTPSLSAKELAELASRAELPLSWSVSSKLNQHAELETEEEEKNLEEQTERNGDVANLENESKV
AMPAR-TARP mod – modulates AMPAR-stargazin complexes; O88602+P19491; HEK293 GluA2+stargazin, membrane potential dye (FDSS), glutamate EC50; hits were called plate by plate, in both directions; calls only at 30 µM; actives 3.5% (n = 40,000);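 active = any of four per-well response measures lying three or more SD from its plate-wide compound average, in either direction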
An asterisk follows results filed as active; i = inactive; nt = no result given; + = active, no number.

SMILES	GIRK2 act	AMPAR-TARP mod
O=C(Nc1nc2c(s1)CCCC2)C1CN(C(=O)c2c[nH]c3ccccc23)C1	i	i
N#C/C(=C\c1ccc(Cl)cc1)c1ccccc1	nt	i
Cc1nnsc1C(=O)Nc1ccc2c(c1)CC(=O)N2C	i	+
COc1ccc(N2CCN(CCCn3c(C)c(C)n4c5c(=O)[nH]c(=O)n(C)c5nc34)CC2)cc1	nt	+
CCCCOc1ccc(C(=O)N(Cc2cccn2C)C2CC2)cc1	i	nt
COc1ccc(S(=O)(=O)N2CCCCC2CC(=O)NC2CCCCC2)cc1 (stereo unspecified)	nt	i
Cn1c(=O)[nH]c(=O)c2c1nc(SCc1ccc(F)cc1)n2CCCOc1ccccc1	i	i
CN1C(=O)C(C)(C)COc2cc(NC(=O)c3ccc4nsnc4c3)ccc21	i	+
Cc1ccc(Cc2nnc(NC(=O)Cc3ccccc3Cl)o2)c(C)c1	i	i
COc1ccc(Cl)cc1NC(=O)Nc1cc(N2CCCS2(=O)=O)ccc1OC	i	+
O=C(CSCc1ccccc1)NCC1CCN(C(=O)c2cc3ccccc3o2)CC1	i	i
CN(C1CCCC1)S(=O)(=O)c1ccc(C(=O)Nc2ccc3c(c2)OCO3)cc1	nt	i
CC(=O)Nc1ccc(NC(=O)CSc2nc(=O)n(CCCO)c3c2CCCC3)cc1	i	i
CCc1ccc(OCC(=O)NCCC2=CCCCC2)cc1	i	+
C=CCN1CC(c2nc3ccccc3n2Cc2c(F)cccc2Cl)CC1=O (stereo unspecified)	nt	i
O=C(Nc1onc2c1CSC2)c1cnc2ccccc2n1	i	i
COc1ccc(N(Cc2cccc(C)c2)S(=O)(=O)c2ccc3nncn3c2)cc1	i	+
CN(C)C(CNC(=O)c1cccc(Cl)c1)c1ccccc1 (stereo unspecified)	nt	i
CC(=O)Nc1ccc(NC(=O)c2ccc(=O)n(Cc3ccccc3Cl)c2)cc1	i	i
CCSc1nnc(NC(=O)CCc2csc(NC(=O)c3cccs3)n2)s1	i	i
O=C(O)CC(NC(=O)c1cccs1)c1ccccc1 (stereo unspecified)	nt	i
CCn1c(SCc2nc(-c3ccc(OC)cc3OC)no2)nc2ccccc2c1=O	nt	i
COc1cccc(-n2nnc3c(N4CCN(C(=O)Cc5cccs5)CC4)ncnc32)c1	nt	i
CC(=O)N1CC(C(=O)NCCC2=CCCCC2)C1	i	i
CCOc1ccc(-c2nnc(NC(=O)CC)o2)cc1OCC	i	+
SMILES	GIRK2 act	AMPAR-TARP mod
COc1ccc(C(=O)/C=C/c2ccccc2Cl)c(OC)c1	nt	i
CC(=O)N1CCCC1c1nc2ccccc2n1CCCOc1c(C)cccc1C (stereo unspecified)	i	+
O=C(NCC1CCN(C(=O)COc2ccccc2)CC1)Nc1cccc(C(F)(F)F)c1	i	+
COc1ccc(-c2cc(CC(=O)NCCN3CCOCC3)no2)cc1	i	nt
CCOc1ccccc1NC(=O)C(=O)NCC1CCN(c2ncccn2)CC1	i	i
Cc1nnsc1C(=O)Nc1ccc(CC(=O)N2CCOCC2)cc1	i	i
CCCNC(=O)C(=O)Nc1ccc2c(c1)OCCO2	i	i
CSc1nn(CC(=O)Nc2cccc(C)c2C)c(N)c1S(C)(=O)=O	i	+
Cc1ccc([N+](=O)[O-])cc1NC(=O)c1ccc(=O)n(Cc2cccc(C(F)(F)F)c2)c1	i	i
O=S(=O)(c1cccnc1)N1CCN(c2ccc(-c3ccc(F)cc3)nn2)CC1	i	i
COC(=O)c1ccc2c(=O)n(CCC(=O)N3CCC(Cc4ccccc4)CC3)c(=S)[nH]c2c1	i	i
COc1cccc(C(CNC(=O)COc2ccc(C)cc2)N2CCOCC2)c1 (stereo unspecified)	nt	i
O=[N+]([O-])c1cc(/C=C/c2ccc3cccc(O)c3n2)ccc1O	nt	+
O=C(CCCS(=O)(=O)c1ccc(Cl)cc1)Nc1nc(-c2nc3ccccc3s2)cs1	nt	i
CCC(C)n1c(C)cn2c3c(=O)n(Cc4ccc(Cl)cc4)c(=O)n(C)c3nc12 (stereo unspecified)	i	i
Cc1cccc(Nc2ccc(N3CCN(C(=O)c4ccccc4)CC3)nn2)n1	i	nt
O=C(Nc1cccc(-c2cnc3n2CCC3)c1)c1cc2ccccc2oc1=O	i	+
CSCCC(C)(O)CNS(=O)(=O)c1ccc(Cl)s1 (stereo unspecified)	i	+
COc1ccc2nc(-c3ccc(C)c(NS(=O)(=O)c4ccc(C)s4)c3)cn2n1	i	+
COc1ccc(Cl)cc1S(=O)(=O)N1CCCCCC1	nt	+
CC(C(=O)c1ccc(F)cc1)n1cnc(-c2ccc(F)cc2)cc1=O (stereo unspecified)	i	i
COc1ccc2nc(N(CCN3CCOCC3)C(=O)c3ccc([N+](=O)[O-])cc3)sc2c1	nt	i
O=S(=O)(/C=C/c1ccccc1)N1CCN(c2ccc(-c3ccco3)nn2)CC1	i	i
CC(C)CC(=O)NCCCn1nc(-c2cccnc2)ccc1=O	i	nt
O=C(C1CC1)N1CCc2ccc(NS(=O)(=O)c3ccc(Cl)s3)cc21	i	+
SMILES	GIRK2 act	AMPAR-TARP mod
O=S(=O)(NCC(O)c1ccc(C(F)(F)F)cc1)c1ccc2c(c1)OCCO2 (stereo unspecified)	i	i
CCn1ccc(C(=O)Nc2ccc3c(c2)C(=O)NC3=O)n1	i	nt
Cc1nnc2ccc(N3CCN(S(=O)(=O)c4ccccc4Cl)CC3)nn12	i	+
COc1ccc(C(=O)NCCC2=CCCCC2)cc1	i	i
O=C(Nc1cccc(C(F)(F)F)c1)N1CCC2(CC1)NC(=O)N(Cc1ccccc1)C2=O	i	+
O=C(NC(c1ccccc1)c1ccccc1)c1ccc(S(=O)(=O)NCc2ccco2)o1	i	+
O=C(NCC1CC(=O)N(c2ccc(Cl)cc2)C1)C1CC1 (stereo unspecified)	i	i
CCc1c(C#N)c(SCC(=O)NCc2ccc3c(c2)OCO3)nc2c1C(=O)CC(C)(C)C2	i	+
COc1ccc(CCS(=O)(=O)Nc2ccc3c(c2)N(C(=O)C(C)(C)C)CC3)cc1	i	+
CCN1CCN(S(=O)(=O)CCNC(=O)COc2ccc(F)cc2)CC1	i	i
Cc1cn2c3c(=O)n(Cc4ccc(Cl)c(Cl)c4)c(=O)n(C)c3nc2n1CCN(C)C	i	i
Cc1ccc(-n2ncc3c(=O)n(CC(=O)N4CCCc5ccccc54)cnc32)c(C)c1	nt	i
CCOc1ccc(S(=O)(=O)Nc2cc(Cl)ccc2O)cc1C	i	i
Cc1cc(C)n(CCNC(=O)Cn2c(-c3cnccn3)nc3ccccc32)n1	i	i
CC(=O)c1cc(C(=O)OCC(=O)Nc2ccc3c(c2)OCCO3)c2ccccn12	nt	i
COc1ccc(S(=O)(=O)Nc2ccc3c(c2)N(C(=O)C2CC2)CC3)cc1	i	i
CN(C)CCCN(C(=O)c1ccnn1C)c1nc2ccc(F)cc2s1	i	nt
